# PRMT1 FP inh = PRMT1 (human) inhibition, primary screen. AID 652257. inhibition, % at 2.79 µM. 1.3% of 370,000 active. Q99873. recombinant PRMT1, activity-based probe fluorescence polarization;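 active = inhibition above about 21% made by adding two undisclosed values, limit read from the data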
# Granule exo inh = blocks lytic granule exocytosis; TALL-104 LAMP-1 surface exposure, flow cytometry; cells stimulated with thapsigargin and PMA; inhibition, % at 10 µM; 0.66% of 360,000 active; AID 651702;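 active = inhibition above about 55%, limit read from the data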
# TLR9-MyD88 block = TLR9-MyD88 interaction inhibition; Q9NR96+Q99836; CHO BLA complementation TLR9-MyD88, CCF4 FRET ratio; inhibition, % at 4.98 µM; 0.21% of 340,000 active;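 active = inhibition above the mean over all tested compounds plus 3 SD, cut at about 21% in these data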;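 also: 0% = DMSO only wells and 100% = clavulanate BLA inhibitor control wells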
# TLR4-MyD88 BLA = TLR4-MyD88 interaction inhibition in cells; inhibition, % at 8.4 µM; O00206+Q99836; 0.18% of 200,000 active; HeLa CL3-4 TLR4/MyD88 BLA complementation, FRET ratio; in the data active = inhibition above about 25%;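 also: 0% = vehicle and 100% = reference inhibitor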
# ABHD5-PLIN5 inh = blocks binding of human ABHD5 to perilipin-5; Split G. princeps luciferase complementation, luminescence, 4 h; Q00G26+Q8WTS1; inhibition, % at 4 µM; 0.78% of 360,000 active;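 active = inhibition above the mean inhibition across every tested compound plus 3 SD, cut at about 22% in these data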;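 also: 0% = DMSO only wells and the 100% control is not disclosed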
# NOD2-RIPK2 inh = inhibitors of human NOD2-RIPK2 interaction. AID 624267. 0.38% of 360,000 active. CHO BLA complementation NOD2-RIPK2, CCF4 ratio. inhibition, % at 4.98 µM. O43353; in the data active = inhibition above about 21%;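 also: 0% = vehicle only and 100% = reference blocker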
# Target sequence (O43353 whole entry, looked up): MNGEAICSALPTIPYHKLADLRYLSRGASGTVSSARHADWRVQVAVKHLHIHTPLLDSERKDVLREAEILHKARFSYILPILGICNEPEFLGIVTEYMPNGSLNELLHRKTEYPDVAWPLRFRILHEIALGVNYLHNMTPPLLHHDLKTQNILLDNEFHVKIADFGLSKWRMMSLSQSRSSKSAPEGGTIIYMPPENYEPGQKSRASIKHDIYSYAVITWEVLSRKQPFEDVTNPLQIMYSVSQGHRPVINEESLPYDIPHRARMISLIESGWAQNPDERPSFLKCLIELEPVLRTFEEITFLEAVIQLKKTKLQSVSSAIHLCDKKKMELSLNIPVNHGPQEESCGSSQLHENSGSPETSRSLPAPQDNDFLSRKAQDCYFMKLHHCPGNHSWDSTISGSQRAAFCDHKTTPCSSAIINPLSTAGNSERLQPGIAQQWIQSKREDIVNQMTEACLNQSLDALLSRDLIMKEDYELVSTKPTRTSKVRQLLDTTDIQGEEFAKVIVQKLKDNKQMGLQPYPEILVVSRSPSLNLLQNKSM
# TLR9-MyD88 conf = TLR9-MyD88 interaction inhibition, confirmation; shares compounds with TLR9-MyD88 block; CHO TLR9/MyD88 BLA complementation, CCF4 FRET ratio; inhibition, % at 4.98 µM; 51% of 680 active;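 active = mean inhibition across three repeats above about 21% taken from the earlier screen, limit read from the data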;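 also: blue over green emission ratio reports constitutive TLR9 MyD88 association via BLA complementation; 0% = DMSO vehicle wells and 100% = clavulanate BLA inhibitor wells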
# BLA counter-1 = beta-lactamase reporter inhibition, counter-screen artifact | shares compounds with TLR9-MyD88 block | inhibition, % at 4.98 µM | 7% of 680 active | CHO-BLA cells, CCF4 FRET ratio, BLA reporter;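 active = mean inhibition above a 50% cutoff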;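 also: counterscreen of TLR9-MyD88 hits on CMV-driven BLA in CHO-K1 cells; 0% = DMSO alone and 100% = clavulanate blocking BLA; higher means less blue over green ratio so more BLA blockade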
# TLR9 CHO tox = counter-screen for TLR9-MyD88 inhibitors: cytotoxicity in CHO cells. shares compounds with TLR9-MyD88 block. luminescence. inhibition, % at 4.98 µM. 39% of 680 active. AID 588336; in the data active = inhibition above about 11%
# ABHD5 PLIN5 conf = ABHD5-PLIN5 interaction inhibition, confirmed. biochemical ABHD5-PLIN5 interaction, luminescence. 67% of 2,200 active. inhibition, % at 4 µM. shares compounds with ABHD5-PLIN5 inh. AID 651612; in the data active = inhibition above about 23%;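 also: 0% = DMSO vehicle wells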
# HNF4 counter = active in HNF4 split-luciferase counter-screen for ABHD5-PLIN5 inhibitors | shares compounds with ABHD5-PLIN5 inh | HNF4 dimerization, luminescence, biochemical | inhibition, % at 4 µM | 77% of 2,200 active | AID 651674;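 active = mean inhibition across replicate wells exceeding the computed hit threshold, cut at about 13% in these data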;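 also: light from luciferase halves that rejoin when HNF4 fusion proteins dimerize; 0% = DMSO only wells and the 100% control is not given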
# NOD2-RIPK2 conf = confirmation of human NOD2-RIPK2 interaction inhibitors; 70% of 1,200 active; AID 624370; shares compounds with NOD2-RIPK2 inh; inhibition, % at 4.98 µM; CHO cells, NOD2-RIPK2 BLA complementation, CCF4 FRET;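 active = mean inhibition across replicates above a set limit taken from the earlier primary screen, cut at about 21% in these data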;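 also: 0% = DMSO-only wells and the high end = clavulanate BLA-blocked wells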
# BLA counter-2 = NOD2-RIPK2 counterscreen BLA reporter activity | shares compounds with NOD2-RIPK2 inh | CHO BLA reporter, CCF4 FRET ratio | inhibition, % at 4.98 µM | 57% of 1,200 active;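 active = mean inhibition above the low-control mean inhibition plus three low-control SD, cut at about 11% in these data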;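 also: 0% = DMSO only wells and 100% = clavulanate high control wells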
# PRMT1 confirm = PRMT1 (human) inhibition, FP confirmation; 42% of 3,300 active; inhibition, % at 2.79 µM; recombinant His-PRMT1, activity-based probe fluorescence polarization; shares compounds with PRMT1 FP inh;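 active = mean inhibition across replicates above the hit cutoff derived for the earlier primary screen, cut at about 22% in these data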
# Numbers without * were called inactive; · = not tested or not shown; ! = not confirmed by another sample. Sampled rows, rich in hits. Any-hit rate of the full collection: about 2.6%.
SMILES,PRMT1 FP inh,Granule exo inh,TLR9-MyD88 block,TLR4-MyD88 BLA,ABHD5-PLIN5 inh,NOD2-RIPK2 inh,ABHD5 PLIN5 conf,HNF4 counter,others
CN1CCC(N(C)c2nc(-c3ccc([N+](=O)[O-])cc3)nc3ccccc23)CC1,-0.3,17.0,11.0,-3.8,29.0*,0.1,10.8,1.9,
CN1CCN(C(=O)COc2ccc(S(=O)(=O)Nc3ccc(Cl)cc3)cc2)CC1,-4.3,2.2,4.8,·,3.8,4.9,·,·,
COc1ccc(N2C(=O)NC(=O)/C(=C/c3ccc4c(c3)Cc3ccccc3-4)C2=O)cc1,·,·,·,-14.4,·,·,·,·,
COc1ccc(C(O)CNC(C)C)c(F)c1OC (stereo unspecified),-2.0,4.9,-6.4,·,9.3,-17.7,·,·,
O=c1[nH]c(=O)n(CC2CCCO2)c(O)c1/C=C1\C=Nc2ccccc21 (stereo unspecified),-4.7,42.0,4.4,-17.2,26.6*!,-0.9,11.2,18.0*,
CCOc1ccc(N2C(=O)NC(=O)/C(=C/c3cnc(SC)nc3)C2=O)cc1,10.8,-1.3,-1.2,-4.0,28.2*,-1.2,71.2*,87.1*,
O=C1NC(=S)NC(=O)C12C(c1ccccc1)NC(=S)NC2c1ccccc1 (stereo unspecified),1.5,-0.3,-7.3,0.9,29.3*,4.2,61.0*,39.0*,
Fc1cccc(C2NCc3ccccc3-n3cccc32)c1 (stereo unspecified),1.7,-2.1,-15.2,·,-4.4,-4.5,·,·,
CCOc1ccc(N2C(=O)NC(=O)/C(=C\c3ccccc3[N+](=O)[O-])C2=O)cc1,13.0,9.1,2.1,·,28.0*,-4.8,87.0*,84.9*,
Cn1c(O)c(C=Nc2cccc(C(F)(F)F)c2)c(=O)n(C)c1=O,22.1*,-5.5,-2.8,·,24.1*,-0.7,6.0,13.8*,
NCCc1ccc(OCc2ccccc2)c(OCc2ccccc2)c1,-3.7,-4.2,-4.2,·,27.7*,9.7,13.7,7.3,
CC1=C(O)C(=O)C=C2C1=CC=C1C2(C)CCC2(C)C3CC(C)(C(=O)O)CCC3(C)CCC12C (stereo unspecified),34.7*,105.7*,28.6*,·,95.4*,80.9*,101.5*,106.0*,TLR9-MyD88 conf=50.1*;BLA counter-1=8.4;TLR9 CHO tox=97.7*;NOD2-RIPK2 conf=80.6*;BLA counter-2=7.5;PRMT1 confirm=49.8*
CSc1ncc(/C=C2/C(=O)NC(=O)N(c3ccc(Cl)cc3)C2=O)cn1,7.2,0.3,3.0,6.5,41.5*,-2.0,78.1*,90.6*,
O=C1NC(=S)NC(=O)C12C(c1ccc(F)cc1)NC(=S)NC2c1ccc(F)cc1 (stereo unspecified),-2.0,0.8,-6.3,6.6,24.2*,-5.6,78.9*,63.1*,
O=C(Nc1cccc2ccccc12)N1Cc2ccccc2-n2nncc2C1,0.3,-3.4,6.7,·,-6.6,-12.4,·,·,
O=P1(NCCCn2cc[n+](Cc3nc4ccccc4[nH]3)c2)C=C(c2ccccc2)OC(c2ccccc2)=C1,-6.3,19.7,-1.6,·,26.2*,-6.6,12.4,-0.8,
N#Cc1ccc2nc(-c3ccc(CN4CCC(n5nnc6ccccc65)CC4)cc3)c(-c3ccccc3)nc2c1,2.2,·,·,·,·,·,·,·,
O=C(O)c1ccc2c(c1)C1C(Cl)C(Sc3ccccc3[N+](=O)[O-])CC1C(c1cccc([N+](=O)[O-])c1)N2 (stereo unspecified),·,-0.7,2.1,1.1,7.6,5.1,·,·,
CNS(=O)(=O)c1ccc(N=Cc2c(O)n(-c3ccccc3)c(=O)[nH]c2=O)cc1,5.2,-0.5,-4.8,-8.4,40.2*,-3.9,6.1,21.8*,
COC(=O)C1=C(c2cc3ccccc3o2)C[C@@H]2CC[C@H]1N2C(=O)NCc1ccco1,0.5,-3.5,-22.8,·,23.3*,-1.8,7.9,10.8,
CN1[C@@H]2CC[C@H]1CC(OC1c3ccccc3CCc3ccccc31)C2 (stereo partly specified),5.2,30.2,12.1,·,32.0*,-2.6,77.2*,35.0*,
Nc1ccc2ccc3cccc[n+]3c2c1,175.4*,21.0,25.7*,·,-0.5,23.5*,·,·,TLR9-MyD88 conf=9.2;BLA counter-1=10.7;TLR9 CHO tox=-1.6;NOD2-RIPK2 conf=31.5*;BLA counter-2=35.7*;PRMT1 confirm=150.2*
Cc1ccc(N2C(=O)NC(=O)/C(=C/c3cnn(-c4ccc(C)cc4)c3)C2=O)cc1,3.5,46.3,-19.4,-0.1,6.5,1.9,·,·,
Cc1ccc2c(c1Cl)NC(C(=O)O)C1CC(Sc3ccccc3[N+](=O)[O-])C(Cl)C21 (stereo unspecified),·,-0.1,3.1,·,0.9,-7.0,·,·,
O=c1[nH]c(=O)n(-c2cccc(Cl)c2)c(O)c1/C=N/c1ccccn1,1.6,-11.4,9.9,5.0,26.4*,-0.7,4.1,27.0*,
COc1cc2c(cc1OC)-c1c(OC)c(OC)cc3c1[C@H](C2)[N+](C)(C)CC3,-1.0,-0.8,1.8,4.8,6.0,-2.7,·,·,
CC(=O)N1CC(=O)Nc2ccc(Cl)cc2C1c1ccc(F)cc1 (stereo unspecified),0.6,7.4,0.9,-0.1,-7.3,-15.1,·,·,
C=CCn1c(O)c(C(CC)=NCCN2CCN(C(=S)NC)CC2)c(=O)[nH]c1=O,-3.4,0.1,5.4,·,1.6,12.3,·,·,
Cc1ccc(N2C(=O)NC(=O)/C(=C\c3cnc(-c4ccccc4)nc3)C2=O)cc1,1.2,1.9,-2.1,2.5,30.4*,5.2,86.5*,92.2*,
COc1ccc(N2C(=O)NC(=O)/C(=C\c3ccccc3[N+](=O)[O-])C2=O)cc1,8.5,-5.5,-1.2,15.2,23.2*,10.1,81.2*,85.3*,
